KKLEB cytotox = CF airway cell cytotoxicity counter-screen | KKLEB CF airway cells viability, ATPlite luminescence, overnight; hits give low values; cells stimulated with P. aeruginosa culture filtrate | activity change (cytotoxicity), % at 5 µM | 0.36% of 360,000 active | AID 602141;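 active means corrected activity change at or below -50% at 5 µM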
PPC-1+TRAIL kill = kills PPC-1 cancer cells in the presence of TRAIL; PPC-1 cells + TRAIL, ATPLite viability luminescence; cell killing (% activity), % at 4 µM or 5 µM; 0.41% of 220,000 active;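 active means cell killing above 50% in the first pass at 4 µM, then a duplicate retest at 5 µM averaging 50% or more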;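 further: plate controls were cells with TRAIL plus DMSO for no effect and medium-only wells lacking cells for full effect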
HIF-2a inh = HIF-2a inhibition; inhibition, % at 18.8 µM; 786-0 RCC cells HIF-2a reporter, luciferase luminescence, overnight; 0.72% of 360,000 active;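 active means inhibition of the luminescence signal of 40% or more relative to plate controls, in a single-dose primary screen at 18.75 µM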
CF NFkB block = cystic fibrosis NF-kB activation inhibition | AID 588850 | 0.86% of 360,000 active | inhibition, % at 5 µM | KKLEB NF-kB-GFP reporter, PAF-induced, GFP fluorescence overnight;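 active means at least 50% inhibition at 5 µM, scaled per plate between neutral and stimulator controls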;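 further: PAF is a Pseudomonas aeruginosa culture filtrate used as stimulus; plate controls were PAF-stimulated DMSO wells for no effect and unstimulated DMSO wells for full effect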
TRAIL sens C8 = sensitizes caspase-8 expressing cells to TRAIL | NB7+C8 cells + TRAIL, ATPlite viability luminescence | 1% of 360,000 active | inhibition (viability loss, TRAIL sensitization), % at 10 µM;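 active means compounds causing at least 50% loss of cell viability in the single-dose screen, relative to plate controls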
Peg3 promoter = reduces Peg3 promoter-driven luciferase expression in HeLa; inhibition, % at 20 µM; HeLa PEG-Prom luciferase reporter, luminescence, overnight; 1.7% of 360,000 active;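 active means inhibition of at least 50% at 20 µM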
PPC1 cytotox = kills PPC-1 cells | shares compounds with PPC-1+TRAIL kill | PPC-1 viability, ATPlite luminescence, overnight | cytotoxicity, % at 5 µM | 50% of 1,200 active | AID 1447;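 active means reconfirmed compounds whose average cytotoxicity reaches 50% or more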;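 further: 0% = DMSO-treated cells and 100% = wells holding medium but no cells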
The depositor's hits bear a star; . = no result given. This is a sample that favours compounds with a hit; in the whole collection about 3.1% have one here.

SMILES	KKLEB cytotox	PPC-1+TRAIL kill	HIF-2a inh	CF NFkB block	TRAIL sens C8	Peg3 promoter	PPC1 cytotox
CCOc1cc(C(=S)N2CCN(C)CC2)ccc1OCC(=O)N1CCOCC1	-5.5	-5.7	3.7	5.4	-19.6	7.2	-4.6
Cc1cc(C)cc(NC(=O)[C@@H](NC(=O)c2ccco2)C(C)C)c1	11.4	.	1.1	-14.3	-6.0	4.3	.
Cc1ccc(C(=O)Nc2ccc(O)c(C(=O)O)c2)o1	5.8	-1.2	-3.0	0.5	-0.8	6.7	-7.4
CC1CCN(C(=O)c2ccccc2NC(=O)c2cccc(S(=O)(=O)N3CCOCC3)c2)CC1	-0.1	21.2	6.8	-14.5	4.9	20.9	.
COc1ccc(C(=O)N2CCN(c3ncnc4c(-c5ccccc5)nsc34)CC2)cc1	8.4	8.3	-7.6	-7.0	35.9	-18.3	.
Cc1c(NC(=O)c2cc(-n3cnnc3)ccc2Cl)cccc1-c1nc2ccccc2s1	-35.6	61.1*	-269.0	0.5	77.6*	-200.7	57.6*
O=C(C[n+]1ccccc1)N/N=C/c1ccc(Br)cc1	-6.4	.	4.8	-0.5	-5.8	-3.6	.
CC(C)N(C)C1CCN(C(=O)Nc2ccc(Cl)c(Cl)c2)CC1	0.5	0.6	0.4	-22.9	3.3	-15.2	2.8
CC(=O)c1cccc(-c2ccnc3c2CC(C(=O)Nc2cccc(C(F)(F)F)c2)O3)c1 (configuration not stated)	-7.7	.	-0.6	2.9	14.0	36.2	.
COc1ccccc1/C=N/NC(=O)c1ccc(NC(=O)c2cccc([N+](=O)[O-])c2)cc1	.	8.4	.	.	.	.	.
COc1ccc(C(=O)OCC(=O)Nc2c(C)n(C)n(-c3ccccc3)c2=O)cc1OC	14.2	.	11.2	-2.9	-7.4	-2.2	.
COc1cc(/C=C/c2cc(C(=O)O)c3ccccc3n2)ccc1OC(F)F	-4.1	79.7*	-216.1	8.6	82.6*	-116.3	79.0*
O=C(/C=C\Nc1ccccc1Br)c1ccc2c(c1)OCO2	-75.1*	93.4*	-28.2	-7.1	91.2*	-32.5	93.8*
CC(C)OCCCNC(=O)CN1C(=O)CSc2ccc(S(=O)(=O)N3CCCCC3)cc21	-10.4	.	16.9	27.4	-35.9	3.9	.
CCc1ccccc1N(CC(=O)O)S(C)(=O)=O	0.7	-13.9	6.0	1.8	29.4	2.3	-15.4
COC(=O)C1=C(C)NC(=O)NC1c1cc(Cl)ccc1OC (configuration not stated)	3.8	22.8	8.3	7.3	-4.6	11.0	.
CC(=NCc1ccco1)c1c(C)[nH]n(-c2nc3ccccc3s2)c1=O	-2.0	28.3	-33.2	7.7	30.6	-38.2	.
Cc1cccc(C)c1NC(=S)NC(=O)c1cccc(Cl)c1	-3.4	.	-4.2	-3.5	4.9	2.5	.
Fc1ccc(Cn2c(-c3cscn3)nc3ccccc32)c(Cl)c1	-15.5	-3.0	5.5	13.8	-10.1	6.2	9.6
COc1cc(C(CCN2CCCC2)c2c(OC)cc(OC)c3ccc(=O)oc23)cc(OC)c1OC (configuration not stated)	-2.4	-3.8	6.3	-6.6	-16.0	-1.9	.
COCc1nnc(NC(=O)C2CC(=O)N(c3ccc(C)c(Cl)c3)C2)s1 (configuration not stated)	-14.1	.	8.4	15.2	-12.7	-10.8	.
O=C(CCn1cnc2ccccc2c1=O)Nc1cccc(Cl)c1	1.7	-18.5	-18.6	-22.1	10.0	-10.4	-35.2
Cc1ccc(Cl)cc1N1CCN(C(=O)c2ccc3c(c2)CCN3S(C)(=O)=O)CC1	-2.0	.	12.3	-0.6	27.9	20.6	.
O=C(/C=C/c1ccco1)Nc1ccc2c(c1)OCCO2	2.9	64.2*	-93.1	-1.7	64.5*	-150.9	63.1*
CCC(Oc1ccccc1)C(=O)Nc1ccc(C)c(S(=O)(=O)N2CCOCC2)c1 (configuration not stated)	-8.9	.	22.1	-14.4	-3.9	8.7	.
SMILES	KKLEB cytotox	PPC-1+TRAIL kill	HIF-2a inh	CF NFkB block	TRAIL sens C8	Peg3 promoter	PPC1 cytotox
Nc1c(C(=O)NCCN2CCOCC2)c2nc3ccccc3nc2n1CCc1ccccc1F	-8.2	-7.2	0.7	6.1	15.7	7.1	16.9
COc1cccc(C(C)(O)c2nc(-c3cnn(C)c3)cs2)c1 (configuration not stated)	-3.5	.	11.6	0.3	-2.6	16.1	.
COc1ccc(C2NCCc3c2[nH]c2ccccc32)cc1CN1CCc2cc(OC)c(OC)cc2C1C (configuration not stated)	-14.8	13.3	9.5	11.0	9.3	45.9	33.8
COC(=O)c1ccc(COc2ccc(C)cc2[N+](=O)[O-])o1	5.5	11.1	-151.3	16.0	4.4	-192.6	-13.6
O=C(N/N=C/c1ccc([N+](=O)[O-])cc1)c1[nH]ncc1Br	-2.7	26.8	-240.7	1.4	49.0	-227.6	26.1
CCN1CCN(Cc2ccc(NC(=O)c3cc(NC(=O)C(=O)c4c[nH]c5ccccc45)cc(OC)c3)cc2C(F)(F)F)CC1	6.8	16.9	-85.4	-2.1	92.5*	93.6*	19.5
Cc1ccc(-c2nnc(Nc3ccccc3)o2)cc1	-47.9	83.5*	5.3	-34.6	80.6*	20.2	85.0*
Nc1nc(CCl)nc(Nc2ccc3ccccc3c2)n1	-36.6	96.0*	-125.3	78.3*	95.2*	-31.9	95.4*
CC(C)(C)c1ccc(NC(=O)Nc2ccc(OCC(=O)N3CCOCC3)cc2)cc1	-13.3	63.1*	-205.6	-1.2	78.0*	-226.2	63.1*
COc1ccc(Cl)cc1-c1nc(SCC(=O)N(C)CCC#N)n[nH]1	-6.0	-9.8	3.7	13.8	-5.3	-4.5	-9.7
CS(=O)(=O)c1ccc2nc(NC(=O)c3ccco3)sc2c1	-11.2	45.8	-132.4	24.6	56.9*	-146.8	49.6
O=[N+]([O-])c1ccc2c(c1)nc(CO)n2Cc1ccccc1	4.4	.	17.0	17.5	-3.7	14.7	.
ON=Cc1ccnc2ccccc12	-13.0	.	10.6	35.8	-15.2	7.0	.
CCOc1ccc(S(=O)(=O)Nc2ccccn2)c2ccccc12	8.8	22.6	10.0	15.5	5.0	16.0	.
N#Cc1ccccc1NC(=O)COC(=O)c1ccc(F)cc1F	-14.4	.	5.9	16.2	-2.2	18.9	.
Cc1ccc(NN2C(=O)C=C(c3ccc(Cl)cc3)C2=O)cc1	-10.7	2.8	4.1	37.2	4.6	105.5*	1.6
COc1ccc(CN(C)CCCn2cnc3c(OC)ncnc32)cc1OC	-4.1	.	-4.7	2.8	0.3	9.0	.
O=C(CCc1nc(-c2ccc(F)cc2)no1)Nc1cccc(C(=O)NC2CC2)c1	-14.5	.	-4.7	-14.4	2.0	-10.7	.
OC[C@@H]1CN(Cc2ccc3c(c2)OCO3)C[C@H](n2cnc3c(N4CCCC4)ncnc32)O1	-1.4	.	-5.5	-3.0	3.3	3.6	.
Fc1ccc(CO/N=C/C2=C(Cl)c3ccccc3CC2)cc1	3.2	3.2	-183.0	12.3	-6.2	-136.0	-4.6

High-throughput results from PubChem BioAssay.
